The list is not random: actives were taken first. Their share in the collection is about 7.3%.
AmpC detergent: qHTS Inhibitors of AmpC Beta-Lactamase (assay with detergent); AmpC hydrolysis of nitrocefin, absorbance 480 nm, 0.01% Triton; Potency, µM (doses to about 114 µM), for inactives: at the highest dose activity change, negative = inhibition, actives largely listed as inhibitors; 0.041% of 370,000 active;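 also: potency is read from the fitted curve at half-maximal effect; 0% = no-compound wells and -100% = no-enzyme wells; nearly all actives have a fitted effect of over 25% in size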
Target sequence (P00811 whole entry, looked up): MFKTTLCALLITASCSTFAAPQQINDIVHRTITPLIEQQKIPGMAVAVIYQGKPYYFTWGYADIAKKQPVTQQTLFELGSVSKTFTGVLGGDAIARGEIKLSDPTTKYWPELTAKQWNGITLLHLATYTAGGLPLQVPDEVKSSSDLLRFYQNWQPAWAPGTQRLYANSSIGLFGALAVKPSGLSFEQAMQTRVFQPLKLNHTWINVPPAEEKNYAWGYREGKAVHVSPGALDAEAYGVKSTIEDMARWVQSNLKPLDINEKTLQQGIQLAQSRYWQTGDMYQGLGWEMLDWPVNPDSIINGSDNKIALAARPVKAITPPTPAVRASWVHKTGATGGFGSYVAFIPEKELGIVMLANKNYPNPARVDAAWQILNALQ
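20 mM phosphate pH 7.0 + 0.01% (detergent screen) or 0.0001% Triton X-100; 5.3 nM AmpC reagent; cpd preinc 15 min RT; nitrocefin (800 uM stock) to start; A480 q20 s × 4 min; Activity was normalised to no-enzyme and no-compound control wells.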
AmpC no deterg: qHTS Inhibitors of AmpC Beta-Lactamase (assay without detergent) | P00811 | AmpC nitrocefin hydrolysis, absorbance 480 nm, 0.0001% Triton | Potency, µM (series often up to 57.1 µM), without a hit: at the top dose activity change, negative = inhibition, usual class: inhibitors | 0.52% of 330,000 active;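 also: potency is read from the fitted curve at half-maximal effect; plate controls were no compound for no effect and no enzyme for full effect; nearly all actives have a fitted effect of over 20% in size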
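20 mM phosphate pH 7.0 + 0.01% (detergent screen) or 0.0001% Triton X-100; 5.3 nM AmpC reagent; cpd preinc 15 min RT; nitrocefin (800 uM stock) to start; A480 q20 s × 4 min; Activity was normalised to no-enzyme and no-compound control wells.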
HCV inhibitor: qHTS Assay for Inhibitors of Hepatitis C Virus (HCV) | 3.4% of 340,000 active | Potency, µM (top dose mostly 41.8 µM), inactives show at the highest dose activity change, negative = inhibition, actives largely listed as inhibitors | Huh7.5.1 HCVcc-Cre infection, luciferase reporter, 44 h; also: potency is read from the fitted curve at half-maximal effect
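Compounds are dispensed onto cells plated 4 h earlier at 1,000 per well, with HCVcc-Cre virus (about 0.5 moi) added next. Following 44 h of culture, luminescent signal is measured for 15 sec after 15 min with substrate at room temperature.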
HCMV antiviral: qHTS Assay for inhibitors of the human cytomegalovirus (HCMV); activity change, negative = inhibition, % at 57.5 µM; 4.5% of 410,000 active; HFF cells, HCMV-luciferase reporter, 72 h; active compounds read low; in the data active = activity change below about -60%; inconclusive = no clear call, values can overlap the other calls; inactive = above about -39%
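Cell-based, HFFs, 1000 cells/well, 16 h 37C; cpds in DMSO + HCMV-luc, MOI 1 PFU/cell; 72 h 37C; OneGlo luminescence after 5 min RT; norm. to buffer vs Salinomycin 10uM.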
FMDV antiviral: High Throughput Screening for Foot and Mouth Disease Virus Antivirals. FMDV antiviral cell-based qHTS. Potency, µM (series often up to 57.9 µM), for the others: at the highest dose activity change, negative = inhibition, most hits filed as inhibitors. 1.2% of 410,000 active. AID 1159524, 2015; calls by dose curve; tested in HEK293T cells; also: read-out not given here; potency is read from the fitted curve at half-maximal effect; nearly all actives have a fitted effect of over 45% in size
Active calls of the source: *. Unless noted, calls follow the shape of the dose curve; as a rule, active = well fitted curve in the direction sought with a large enough effect; inconclusive = small, poorly fitted or top-dose-only effect, or another doubt; inactive = no such curve, though single readings can be large; an effect the other way counts as inactive or inconclusive. Unless noted, % is scaled to controls: 0 for no effect and ±100 for the full control effect.

Cc1ccc(C2=NCC(C)n3c2c2ccccc2[n+]3[O-])cc1 (centres undefined) was read as HCMV antiviral 19.
For Cc1ccc(S(=O)(=O)Nc2c(C)nn(C)c2C)cc1 the results were AmpC detergent -11%, AmpC no deterg -9%, HCV inhibitor -20% and HCMV antiviral 3.
Cc1cc(C)cc(-n2ncc3c2CCCC3NC(=O)CN2CCCC2=O)c1 (centres undefined) was read as AmpC detergent -14%, AmpC no deterg 86%, HCV inhibitor 3%, HCMV antiviral -23 and FMDV antiviral -16%.
C/C(=N\NC(=O)c1n[nH]c2c1CCC2)c1ccco1 was read as AmpC detergent 5%, AmpC no deterg -18%, HCV inhibitor -2%, HCMV antiviral -65* and FMDV antiviral -25%.
Screening COc1ccc(NC(=O)C(Cc2cc(C)cc(C)c2)C(C)C(=O)O)cc1 (centres undefined) returned AmpC detergent -17%, AmpC no deterg -25%, HCV inhibitor 17%, HCMV antiviral -30 and FMDV antiviral -19%.
`COc1ccc2[nH]cc(CCNc3ncncc3-c3ccc4c(c3)OCO4)c2c1` gave FMDV antiviral 20µM*.
CCN(CC)S(=O)(=O)c1cc(C)ccc1NC(=S)Nc1cccnc1 was read as AmpC detergent -11%, AmpC no deterg -44%, HCV inhibitor 11µM*, HCMV antiviral -69* and FMDV antiviral -9%.
`O=C(NCc1ccccc1)Nc1nnc([C@@H]2C[C@H](O)[C@@H](CO)O2)s1` gave HCMV antiviral -19 and FMDV antiviral -5%.
N#Cc1ccc(NC(=O)COC(=O)c2cccc(S(=O)(=O)N3CCCC3)c2)cc1 was read as HCMV antiviral 24 and FMDV antiviral -14%.
CCOc1ccccc1CNCCCSc1nnnn1C was read as AmpC detergent 12%, HCMV antiviral -9 and FMDV antiviral 3%.
Screening O=C(CN1CCN(Cc2ccc(Cl)cc2)C1=O)NCCCN1CCN(c2ccc(F)cc2)CC1 returned AmpC detergent inconclusive, AmpC no deterg 147%, HCV inhibitor 10µM*, HCMV antiviral -75* and FMDV antiviral inconclusive.
`CN1C(=O)C(C2(O)C(=O)N(Cc3ccccc3)c3cc([N+](=O)[O-])ccc32)c2ccccc21` (centres undefined) gave HCMV antiviral -79*.
Screening COc1ccc(N(CC(=O)Nc2c(C)n(C)n(-c3ccccc3)c2=O)S(=O)(=O)c2ccc(F)cc2)cc1 returned AmpC detergent -3%, AmpC no deterg -5%, HCV inhibitor 3%, HCMV antiviral inconclusive and FMDV antiviral -15%.
Screening C=CCNc1nc(-c2ccc([N+](=O)[O-])cc2)cs1 returned AmpC detergent -6%, AmpC no deterg -8%, HCV inhibitor inconclusive, HCMV antiviral -69* and FMDV antiviral -3%.
`CCCCNc1nc(NCc2ccccc2)nc2ccccc12` gave HCMV antiviral -32 and FMDV antiviral inconclusive.
For COc1ccc(OC)c(N/C(N)=N/c2nc(C)cc(C)n2)c1 the results were AmpC detergent -5%, AmpC no deterg -26%, HCV inhibitor inconclusive, HCMV antiviral 53 and FMDV antiviral -22%.
For OC1(c2ccc(Br)cc2)CCNCC1 the results were AmpC detergent -15%, AmpC no deterg -12%, HCV inhibitor inconclusive, HCMV antiviral 11 and FMDV antiviral -8%.
`Nc1c(S(=O)(=O)c2ccccc2)c2nc3ccccc3nc2n1/N=C/c1cccc(O)c1` gave AmpC detergent inconclusive, AmpC no deterg -29%, HCV inhibitor 14µM*, HCMV antiviral -101* and FMDV antiviral -27%.
For CCC(C)n1c(=O)c2sccc2n2c(CCCC(=O)Nc3ccc(F)cc3)nnc12 (centres undefined) the results were AmpC detergent -3%, HCMV antiviral -65* and FMDV antiviral -1%.
O=C(CSc1nc2ccccc2c(=O)n1CCCN1CCOCC1)Nc1cccc(S(=O)(=O)N2CCCCCC2)c1 was read as AmpC detergent -10%, AmpC no deterg 262%, HCV inhibitor 13µM*, HCMV antiviral inconclusive and FMDV antiviral -8%.
`COC(=O)c1ccc(CN2C[C@H](Sc3ccccn3)C[C@H]2C(=O)N(C)C)cc1` gave FMDV antiviral 11%.
For COc1ccc(-n2c(SCCNCCO)nc3sc4c(c3c2=O)CCCC4)cc1 the results were AmpC detergent -10%, AmpC no deterg 40%, HCV inhibitor 2.8µM*, HCMV antiviral -9 and FMDV antiviral -7%.
For Cc1cc(C)nc(/N=C(\N)Nc2ccc(-c3ccccc3)cc2)n1 the results were AmpC detergent -3%, AmpC no deterg -4%, HCV inhibitor 11µM*, HCMV antiviral inconclusive and FMDV antiviral inconclusive.
COP(=O)(OC)SCn1c(=O)oc2cc(Cl)cnc21 was read as HCMV antiviral 16.
O=C1N/C(=C/c2ccc(Br)s2)C(=O)N1c1ccccc1 was read as AmpC detergent -2%, AmpC no deterg -29%, HCV inhibitor -2%, HCMV antiviral -62* and FMDV antiviral 9%.
`CC(=O)N1c2ccc(S(=O)(=O)N3CCC(C(=O)Nc4ccc(F)cc4)CC3)cc2CC1C` (centres undefined) gave AmpC detergent -6%, AmpC no deterg -4%, HCV inhibitor 11µM*, HCMV antiviral inconclusive and FMDV antiviral -28%.
CC(=O)Nc1ccc(NC(=O)CSc2nc3ccccc3c(=O)n2CCCN2CCOCC2)cc1 was read as AmpC no deterg -10%, HCV inhibitor 26%, HCMV antiviral -8 and FMDV antiviral 7%.
Screening CN1CCN(c2ccc(NC(=O)c3ccc([N+](=O)[O-])o3)cc2Cl)CC1 returned AmpC detergent -7%, AmpC no deterg -14%, HCV inhibitor 22µM*, HCMV antiviral -101* and FMDV antiviral 0%.
`O=C1CSC(=Nc2ccc(O)cc2)N1` gave AmpC detergent 0%, AmpC no deterg 4%, HCV inhibitor 8%, HCMV antiviral 25 and FMDV antiviral 7%.

Compound activity: PubChem, National Center for Advancing Translational Sciences (NCATS)
